Results on 1 molecule are retold here after the supplement of paper PMC8728848.

The sample as a whole holds a higher share of the strongest signals than the screen did.

What all share (experiment): glycan array binding signal (z-score within array); higher = stronger binding
What all share (conditions): glycan notation: IUPAC condensed, linker removed

Test [1] deals with Fuc(a1-2)Gal(b1-3)GalNAc(b1-4)[Neu5Ac(a2-3)]Gal(b1-4)Glc. In outline: (§1)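 From the Consortium for Functional Glycomics database, 3228 arrays were curated, keeping only those whose protein sequence was available. Binding is given as a within-array Z-score averaged across arrays sharing a protein sequence and across linkers. Negative Z-scores can be read as non-binding.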
The target of test [2] is Fuc(a1-2)Gal(b1-4)GlcNAc(b1-2)Man. In outline: as §1
The target of test [3] is Fuc(a1-2)Gal(b1-4)GlcNAc(b1-2)[Fuc(a1-2)Gal(b1-4)GlcNAc(b1-4)]Man(a1-3)[Fuc(a1-2)Gal(b1-4)GlcNAc(b1-2)Man(a1-6)]Man(b1-4)GlcNAc(b1-4)GlcNAc. An outline of the steps:
as §1

The target of test [4] is Fuc(a1-2)Gal(b1-4)GlcNAc(b1-6)GalNAc. An outline of the steps: as §1
For test [5], the target named is Fuc(a1-2)Gal(b1-4)[Fuc(a1-3)]GlcNAc(b1-3)Gal(b1-4)[Fuc(a1-3)]GlcNAc(b1-3)Gal(b1-4)[Fuc(a1-3)]GlcNAc. In outline: as §1
Test [6] has as its target Fuc(a1-2)Gal6S(b1-4)Glc. In outline: as §1
The target of test [7] is Fuc(a1-2)[Gal(a1-3)]Gal(b1-4)[Fuc(a1-3)]GlcNAc. In outline: as §1
In test [8] the target is Fuc(a1-2)[GalNAc(a1-3)]Gal(b1-3)GalNAc(a1-3)[Fuc(a1-2)]Gal(b1-4)GlcNAc. An outline of the steps: as §1
Test [9] concerns the target Fuc(a1-2)[GalNAc(a1-3)]Gal(b1-4)GlcNAc(b1-2)Man(a1-3)[Fuc(a1-2)[GalNAc(a1-3)]Gal(b1-4)GlcNAc(b1-2)Man(a1-6)]Man(b1-4)GlcNAc(b1-4)GlcNAc. An outline of the steps:
as §1

Test [10] deals with Fuc(a1-3)[Gal(b1-4)]GlcNAc(b1-3)Gal(b1-4)[Fuc(a1-3)]GlcNAc(b1-3)Gal(b1-4)[Fuc(a1-3)]GlcNAc. An outline of the steps:
as §1

Test [11] has as its target Gal(a1-3)Gal(b1-4)Glc. An outline of the steps:
as §1

For test [12], the target named is Gal(a1-4)Gal(b1-3)GlcNAc(b1-2)Man(a1-3)[Gal(a1-4)Gal(b1-3)GlcNAc(b1-2)Man(a1-6)]Man(b1-4)GlcNAc(b1-4)GlcNAc. In outline:
as §1

Test [13] has as its target Gal(a1-4)Gal(b1-4)GlcNAc(b1-2)Man(a1-3)[Gal(a1-4)Gal(b1-4)GlcNAc(b1-2)Man(a1-6)]Man(b1-4)GlcNAc(b1-4)GlcNAc. In outline: as §1
Test [14] has as its target Gal(a1-6)Glc. An outline of the steps: as §1
For test [15], the target named is Gal(b1-3)GalNAc(a1-3)[Fuc(a1-2)]Gal(b1-4)GlcNAc. An outline of the steps:
as §1

The target in test [16] is Gal(b1-3)GlcNAc(b1-3)Gal(b1-4)GlcNAc(b1-3)Gal(b1-4)GlcNAc(b1-2)[Gal(b1-3)GlcNAc(b1-3)Gal(b1-4)GlcNAc(b1-3)Gal(b1-4)GlcNAc(b1-6)]Man(a1-6)[Gal(b1-3)GlcNAc(b1-3)Gal(b1-4)GlcNAc(b1-3)Gal(b1-4)GlcNAc(b1-2)Man(a1-3)]Man(b1-4)GlcNAc(b1-4)[Fuc(a1-6)]GlcNAc. In outline:
as §1

Test [17] concerns the target Gal(b1-3)GlcNAc(b1-3)Gal(b1-4)GlcNAc(b1-6)[Gal(b1-3)GlcNAc(b1-3)]Gal(b1-4)Glc. In outline: as §1
Test [18] has as its target Gal(b1-4)GlcNAc(b1-2)Man(a1-6)[Man(a1-3)]Man(b1-4)GlcNAc(b1-4)GlcNAc. An outline of the steps:
as §1

Test [19] has as its target Gal(b1-4)GlcNAc(b1-2)[Gal(b1-4)GlcNAc(b1-6)]Man(a1-6)[Gal(b1-4)GlcNAc(b1-2)Man(a1-3)]Man(b1-4)GlcNAc(b1-4)GlcNAc. An outline of the steps:
as §1

Test [20] deals with Gal(b1-4)GlcNAc(b1-3)Gal(b1-4)GlcNAc(b1-2)[Gal(b1-4)GlcNAc(b1-3)Gal(b1-4)GlcNAc(b1-6)]Man(a1-6)[Gal(b1-4)GlcNAc(b1-3)Gal(b1-4)GlcNAc(b1-2)Man(a1-3)]Man(b1-4)GlcNAc(b1-4)GlcNAc. In outline: as §1
The target in test [21] is Gal(b1-4)GlcNAc(b1-3)Gal(b1-4)GlcNAc(b1-3)[Gal(b1-4)GlcNAc(b1-3)Gal(b1-4)GlcNAc(b1-6)]GalNAc. An outline of the steps:
as §1

The target of test [22] is Gal6S(b1-4)Glc. In outline: as §1

B1: DC-Sign-R (Homo sapiens), Q9H2X3 (protein)
chain: MSDSKEPRVQQLGLLEEDPTTSGIRLFPRDFQFQQIHGHKSSTGCLGHGALVLQLLSFMLLAGVLVAILVQVSKVPSSLSQEQSEQDAIYQNLTQLKAAVGELSEKSKLQEIYQELTQLKAAVGELPEKSKLQEIYQELTRLKAAVGELPEKSKLQEIYQELTRLKAAVGELPEKSKLQEIYQELTRLKAAVGELPEKSKLQEIYQELTELKAAVGELPEKSKLQEIYQELTQLKAAVGELPDQSKQQQIYQELTDLKTAFERLCRHCPKDWTFFQGNCYFMSNSQRNWHDSVTACQEVRAQLVVIKTAEEQNFLQLQTSRSNRFSWMGLSDLNQEGTWQWVDGSPLSPSFQRYWNSGEPNNSGNEDCAEFSGSGWNDNRCDVDNYWICKKPAACFRDE
Turning to B1, the “glycan array binding signal (z-score)” value in test [1] was -0.074; in test [2] it was 1.11; in test [3], -0.8; in [4] it was -0.508; in [5], -0.308; in [6] it was -0.528. In addition, the “glycan array binding signal (z-score)” value is 0.112 in test [7]; -0.817 in test [8]; -0.72 in test [9]; -0.384 in test [10]; -0.655 in [11]; -0.125 in test [12]. Also, the “glycan array binding signal (z-score)” value is -0.683 in test [13]; -0.326 in [14]; 1.15 in [15]; 2.5 in test [16]; -0.833 in [17]; 3 in test [18]. For the same molecule, the “glycan array binding signal (z-score)” value in test [19] was -0.33; in test [20], 3.03; in [21] it was 0.59; in [22], -0.744.
